Measured values from PubChem BioAssay (NCATS).
Several values for one entry are separate records, joined by “and”; a condition that tells them apart may be missing. Identical values can stand only once. Inconclusive results are not listed. Activity calls are given as the source filed them. Unless noted, calls come from the whole dose curve; as a rule, active = well fitted curve in the direction sought with a large enough effect; inconclusive = small, poorly fitted or top-dose-only effect, or another doubt; inactive = no such curve, though single readings can be large; an effect the other way counts as inactive or inconclusive.

Tests used:
[1] = target: Thyroid hormone receptor beta (Homo sapiens) (UniProt P10828); assay: qHTS assay for small molecule antagonists of thyroid hormone receptor beta signaling (AID 588547; active = well fitted inhibition curve with a large enough effect in the signal ratio, with a control signal flat, not every such curve was filed as active; the % refers to the signal ratio;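 note: cells stimulated with 0.4 nM T3 agonist during compound exposure; % is set by controls: 0 for no effect and ±100 for the full control effect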); conditions: TR-UAS-bla HEK293, beta-lactamase ratio, antagonist mode, 18 h
How it was run: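 TR-UAS-bla GripTite HEK293 cells in 2% charcoal/dextran FBS medium were preincubated 4 h at 37 C, given compound (0.59 nM to 92 uM) plus 0.4 nM T3 (final) for 18 h, then CCF4 for 2 h at RT; Hill fit gave IC50.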

[2] = target: Voltage-gated inwardly rectifying potassium channel KCNH2 (Homo sapiens) (UniProt Q12809); assay: qHTS Assay for Small Molecule Inhibitors of the Human hERG Channel Activity (AID 588834); conditions: U2OS BacMam hERG, FluxOR thallium flux fluorescence; series mostly up to 46.1 µM;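 note: top concentration of the series differs between compounds; % is set by controls: 0 for no effect and ±100 for the full control effect; lower thallium flux fluorescence means stronger hERG block; nearly all actives have a fitted effect of over 50% in size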
How it was run: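 Kinetic FDSS fluorescence; U2OS + hERG BacMam (~100 virus particles/cell); FluxOR Tl+ flux; ~10 min cpd; AC50 (Hill).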

[3] = target: Luciferin 4-monooxygenase (Photinus pyralis) (UniProt P08659); assay: Biochemical firefly luciferase enzyme assay for NPC (AID 624030);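 note: purified P. pyralis luciferase at 10 nM with luciferin and ATP substrate; 0% = DMSO and -100% = full luciferase inhibition by PTC124 control; nearly all actives have a fitted effect of over 70% in size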; conditions: purified P. pyralis luciferase, luminescence, 5 min; series mostly up to 58.6 µM
How it was run: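 Counter-screen for direct inhibition of the luciferase enzyme by approved-drug library compounds, run at 10 nM enzyme in 50 mM Tris acetate (final). Luminescence was read within 5 min of enzyme-buffer addition and normalized to PTC124 versus DMSO (0%).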

[4] = S16 Schwann cell viability assay (CellTiter-Glo assay) (AID 624031); conditions: S16 rat Schwann cells viability, 24 h; series mostly up to 57.5 µM;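 note: native untransfected S16 rat Schwann cells; cellular ATP luminescence as a viability measure; plate controls were DMSO-treated cells for no effect and cell-free wells for full effect; nearly all actives have a fitted effect of over 70% in size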
How it was run: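 Rat S16 Schwann cells without reporter constructs received compound or DMSO for 24 h at 37 °C under 5% CO2. Cellular ATP was then quantified by CellTiter-Glo luminescence, with vehicle wells defined as 0% activity and cell-free wells as reference.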

[5] = S16 Schwann cell PMP22 intronic element firefly luciferase assay (AID 624032); conditions: S16 rat Schwann cells, PMP22 element FLuc, 24 h; series mostly up to 57.5 µM;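 note: plate controls were DMSO for no effect and PTC124 positive control mean for full effect; nearly all actives have a fitted effect of over 30% in size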
How it was run: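 Rat S16 Schwann cells stably carrying a PMP22 intronic element-driven Fluc reporter were seeded overnight, then exposed to compounds for 24 h at 37 °C. Luminescence was normalized to PTC124 (positive control) and DMSO (0% activity).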

[6] = S16 Schwann cell PMP22 intronic element beta-lactamase assay (AID 624044; calls by dose curve;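 note: 0% = DMSO and -100% = potassium clavulanate positive control; nearly all actives have a fitted effect of over 15% in size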); conditions: S16 rat Schwann cells, PMP22 element beta-lactamase FRET, 24 h; ratio activity, negative = inhibition: at 38.3 µM (top of the series) unless noted
How it was run: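 Rat S16 Schwann cells with beta-Lac driven by a PMP22 intronic element, compound-treated 24 h at 37 °C. LiveBLAzer FRET B/G read: 460 nm normalized to potassium clavulanate vs DMSO; 535 nm FRET as viability; concentration-effect curves classified.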

Thyroid hormone receptor beta (Homo sapiens), sequence (P10828 whole entry, looked up): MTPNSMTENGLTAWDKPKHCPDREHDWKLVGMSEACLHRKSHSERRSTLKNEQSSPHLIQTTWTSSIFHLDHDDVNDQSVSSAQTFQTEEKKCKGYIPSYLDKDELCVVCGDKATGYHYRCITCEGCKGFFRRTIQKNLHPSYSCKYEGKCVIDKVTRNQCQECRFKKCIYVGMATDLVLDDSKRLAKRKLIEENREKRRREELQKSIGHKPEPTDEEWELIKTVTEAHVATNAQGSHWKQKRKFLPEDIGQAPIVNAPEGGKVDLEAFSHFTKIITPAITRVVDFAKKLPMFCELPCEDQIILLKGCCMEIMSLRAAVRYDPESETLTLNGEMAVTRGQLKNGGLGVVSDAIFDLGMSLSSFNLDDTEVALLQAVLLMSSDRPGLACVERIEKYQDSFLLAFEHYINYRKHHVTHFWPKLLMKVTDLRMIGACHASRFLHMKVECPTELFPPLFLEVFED
Luciferin 4-monooxygenase (Photinus pyralis), sequence (P08659 whole entry, looked up): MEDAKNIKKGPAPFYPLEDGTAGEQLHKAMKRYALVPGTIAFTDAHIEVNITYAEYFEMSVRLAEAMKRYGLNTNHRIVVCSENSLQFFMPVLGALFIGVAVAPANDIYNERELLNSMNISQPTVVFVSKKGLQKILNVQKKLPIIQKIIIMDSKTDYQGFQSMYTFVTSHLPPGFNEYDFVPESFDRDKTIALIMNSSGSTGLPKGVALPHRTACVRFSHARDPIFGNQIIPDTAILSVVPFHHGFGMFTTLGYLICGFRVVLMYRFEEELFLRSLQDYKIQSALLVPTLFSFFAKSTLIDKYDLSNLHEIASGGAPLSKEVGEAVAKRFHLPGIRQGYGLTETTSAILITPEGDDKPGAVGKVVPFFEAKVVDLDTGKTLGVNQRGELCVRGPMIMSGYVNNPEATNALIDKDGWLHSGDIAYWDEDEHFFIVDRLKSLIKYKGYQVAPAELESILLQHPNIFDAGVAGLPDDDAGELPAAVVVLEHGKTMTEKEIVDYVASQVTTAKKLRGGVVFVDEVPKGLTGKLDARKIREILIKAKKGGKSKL
Voltage-gated inwardly rectifying potassium channel KCNH2 (Homo sapiens), sequence (Q12809 whole entry, looked up): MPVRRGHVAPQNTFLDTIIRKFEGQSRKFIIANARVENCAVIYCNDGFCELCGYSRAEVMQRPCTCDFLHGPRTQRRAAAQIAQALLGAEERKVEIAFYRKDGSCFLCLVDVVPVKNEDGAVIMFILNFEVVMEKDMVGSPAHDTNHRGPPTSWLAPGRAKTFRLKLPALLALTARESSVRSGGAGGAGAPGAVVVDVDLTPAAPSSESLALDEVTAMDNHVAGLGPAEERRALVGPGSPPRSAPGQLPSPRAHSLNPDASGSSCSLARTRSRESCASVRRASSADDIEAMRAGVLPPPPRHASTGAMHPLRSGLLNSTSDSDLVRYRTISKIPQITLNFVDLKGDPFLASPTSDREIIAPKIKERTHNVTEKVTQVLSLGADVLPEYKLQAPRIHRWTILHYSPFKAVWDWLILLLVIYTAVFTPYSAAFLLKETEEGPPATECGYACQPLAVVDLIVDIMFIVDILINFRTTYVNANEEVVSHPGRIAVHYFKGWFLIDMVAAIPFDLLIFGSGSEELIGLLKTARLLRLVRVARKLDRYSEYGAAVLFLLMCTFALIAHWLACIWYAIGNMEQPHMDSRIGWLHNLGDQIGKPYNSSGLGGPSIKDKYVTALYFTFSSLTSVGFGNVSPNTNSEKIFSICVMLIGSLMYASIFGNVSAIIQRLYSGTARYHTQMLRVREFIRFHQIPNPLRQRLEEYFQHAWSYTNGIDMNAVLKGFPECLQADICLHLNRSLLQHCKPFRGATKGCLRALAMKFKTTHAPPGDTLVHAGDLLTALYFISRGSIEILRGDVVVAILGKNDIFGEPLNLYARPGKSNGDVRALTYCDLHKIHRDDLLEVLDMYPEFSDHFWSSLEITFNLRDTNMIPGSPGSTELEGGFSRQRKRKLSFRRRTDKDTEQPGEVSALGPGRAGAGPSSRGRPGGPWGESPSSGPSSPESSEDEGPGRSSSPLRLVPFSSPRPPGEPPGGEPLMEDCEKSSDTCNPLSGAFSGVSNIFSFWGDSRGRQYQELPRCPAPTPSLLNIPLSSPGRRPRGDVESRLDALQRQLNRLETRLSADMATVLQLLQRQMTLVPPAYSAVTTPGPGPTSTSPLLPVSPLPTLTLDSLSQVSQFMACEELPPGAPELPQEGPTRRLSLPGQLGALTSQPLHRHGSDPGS

COC(=O)c1ccccc1O
inactive: activity change % (negative = inhibition) [1] -3.85% | Potency [2] | Potency [3] | Potency [4] | Potency [5]

CC(C)O
inactive: activity change % (negative = inhibition) [1] -11% | Potency [2] | Potency [4] | Potency [5] | ratio activity, negative = inhibition [6] -7.58%

CCCCC(CC)COS(=O)(=O)O (stereo unspecified)
inactive: activity change % (negative = inhibition) [1] 9.71% | Potency [2] | Potency [3] | Potency [4] | Potency [5]

CCCCCCCCCCCCCCCCCC(=O)OC[C@@H](O)[C@H]1OC[C@H](O)[C@H]1O
inactive: activity change % (negative = inhibition) [1] 11.4% | Potency [2] | Potency [3] | Potency [4] | Potency [5] | ratio activity, negative = inhibition [6] 1.3%

CO[C@@H]1[C@H](OC(=O)/C=C/C=C/C=C/C=C/C(=O)O)CC[C@]2(CO2)[C@H]1[C@@]1(C)O[C@@H]1CC=C(C)C
inactive: activity change % (negative = inhibition) [1] 15% | Potency [2]

CC1=CC(=O)NS(=O)(=O)O1
inactive: activity change % (negative = inhibition) [1] 2.81% | Potency [2] | Potency [3] | Potency [4] | Potency [5] | ratio activity, negative = inhibition [6] 1.96%

CC1=CCC2CC1C2(C)C (stereo unspecified)
inactive: activity change % (negative = inhibition) [1] 6.5% | Potency [3] | Potency [4] | Potency [5] | ratio activity, negative = inhibition [6] 2.01%

O.O.O.O.O.O.O.O=S(=O)([O-])[O-].[Co+2]
inactive: activity change % (negative = inhibition) [1] 12.3% | Potency [2] | Potency [3] | Potency [4] | Potency [5] | ratio activity, negative = inhibition [6] -3.44%

CCCCO
inactive: activity change % (negative = inhibition) [1] 5.68% and 1.89% | Potency [2] | Potency [3] | Potency [4] | Potency [5] | ratio activity, negative = inhibition [6] 1.65%

Cc1ccc(S(=O)(=O)O)cc1C
inactive: activity change % (negative = inhibition) [1] -0.818% | Potency [3] | Potency [4] | Potency [5]

OCc1ccccc1
inactive: activity change % (negative = inhibition) [1] -15.9% | Potency [2] | Potency [3] | Potency [4] | Potency [5] | ratio activity, negative = inhibition [6] -1.75%
